uPA generation: cell surface uPA generation inhibition; cell surface uPA generation assay, qHTS; Potency, µM (top dose mostly 38.3 µM), without a hit: at the top dose activity change, negative = inhibition, actives largely listed as inhibitors; hit rate 0.31% among 330,000; AID 540303; active = well fitted inhibition curve with a large enough effect; inconclusive = small, poorly fitted or top-dose-only effect; inactive = no such curve, though single readings can be large or run the other way; tested in mouse RAW 264.7 cells; also: potency is read from the fitted curve at half-maximal effect; nearly all actives have a fitted effect of over 55% in size
IL-1B inflam inh: inflammasome signaling inhibition, IL-1 beta readout | THP-1 LPS/ATP IL-1B secretion, AlphaLISA, 16 h; stronger effect = lower value | hit rate 4.7% among 360,000 | activity change, % at 57.5 µM; in the data active = activity change below about -50%; inconclusive = mostly about -30% to -49%
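Secreted IL-1B measured by AlphaLISA bead assay after 16 h compound exposure of THP-1 cells; compounds (final up to 57.5 uM) added 1 h before LPS (250 ng/mL) and ATP (1.25 mM) stimulation; lower signal means less secretion.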
TDP1 cell CPT: DT40-hTDP1 cell growth loss with CPT. hit rate 12% among 420,000. Potency, µM (highest dose often 46.2 µM), inactives show top-dose activity change, negative = growth inhibition, actives largely listed as inhibitors. AID 686979. chicken DT40 Tdp1-/-;hTDP1 cells + 20 nM CPT, ATP luminescence, 48 h; also: potency is read from the fitted curve at half-maximal effect; nearly all actives have a fitted effect of over 55% in size
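Chicken DT40 Tdp1-/- cells complemented with human TDP1, 400 cells/well, exposed to compounds plus 20 nM camptothecin for at least 48 h at 37 C; viability read as ATP content by CellTiter-Glo luminescence.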
DT40 TDP1 no CPT: qHTS for Inhibitors of human tyrosyl-DNA phosphodiesterase 1 (TDP1): qHTS in cells in absence of CPT; DT40 Tdp1-/- hTDP1 cells, no CPT, ATP luminescence, 48 h; Potency, µM (series often up to 46.2 µM), for the others: at the highest dose activity change, negative = growth inhibition, most hits filed as inhibitors; hit rate 15% among 420,000; also: potency is read from the fitted curve at half-maximal effect; nearly all actives have a fitted effect of over 55% in size
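Luminescent ATP content (CellTiter-Glo) served as the growth readout. Knockout chicken DT40 cells expressing human TDP1 were exposed to compounds without camptothecin for a minimum 48 hr at 37 °C.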
HT1080-NT tox: kills 2HG-producing HT-1080-NT fibrosarcoma cells. Potency, µM (doses to about 46.1 µM), without a hit: at the highest dose activity, negative = less viability, hits mostly cytotoxic. hit rate 1.6% among 360,000. HT-1080-NT fibrosarcoma viability, CellTiter-Glo ATP luminescence, 48 h. AID 686970;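 also: NT is the 2HG producing partner of a matched IDH1 knockdown line; potency is read from the fitted curve at half-maximal effect; 0% = DMSO-treated cells and -100% = media-only wells without cells; nearly all actives have a fitted effect of over 55% in size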
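Fibrosarcoma NT cells, 750 per well in 5% FBS RPMI, were exposed to compound for 48 hours. Viability: CellTiter-Glo luminescence.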
HT1080 IDH1KD tx: toxicity to HT-1080 IDH1 knockdown cells (counter line). HT-1080 IDH1 knockdown viability, ATP luminescence, 48 h. Potency, µM (highest dose often 46.1 µM), for the others: at the highest dose activity, negative = toxicity, actives largely listed as cytotoxic. hit rate 2% among 360,000. AID 686971;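 also: potency is read from the fitted curve at half-maximal effect; 0% = DMSO wells and -100% = cell-free medium wells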
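Using the IDH1-knockdown HT-1080 line run in the same batch and compound series as the NT line, viability after 48 h at 37 °C was determined by CellTiter-Glo luminescence and expressed as % activity.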
Starred values were filed as active, the others as inactive; u = inconclusive; x = no result given; [ ] = another dose, or the depositor's remark. Compounds with a hit are over-represented: about 19% of the library has one in this group of screens. Unless noted, calls follow the shape of the dose curve; as a rule, active = well fitted curve in the direction sought with a large enough effect; inconclusive = small, poorly fitted or top-dose-only effect, or another doubt; inactive = no such curve, though single readings can be large; an effect the other way counts as inactive or inconclusive. Unless noted, % is scaled to controls: 0 for no effect and ±100 for the full control effect.

SMILES	uPA generation	IL-1B inflam inh	TDP1 cell CPT	DT40 TDP1 no CPT	HT1080-NT tox	HT1080 IDH1KD tx
Fc1cccc(F)c1[B-](F)(F)F	8%	-11	u	1%	-1%	-2%
COc1ccc(NS(=O)(=O)c2cccc(NC(=O)C3=NN(c4ccccc4)C(=O)CC3)c2)cc1	4%	13	u	15µM*	u	u
Oc1cccc(-c2nnc(-c3cccc(O)c3)nn2)c1	-8%	31	u	u	-22%	-19%
CCOC(=O)c1c(C)oc2ncnc(N3CCN(c4ccccc4OC)CC3)c12	x	x	u	16µM*	x	x
O=C(O)CC(NS(=O)(=O)c1ccc(Cl)s1)c1ccccc1 (configuration not stated)	x	x	1%	28%	x	x
COc1cc2nc(N(C)C)c(CNCc3nonc3C)cc2c(OC)c1OC	x	x	5%[9.04 µM]	-13%	x	x
Cc1cc2cc(C#N)c(N3CCOCC3)nc2cc1Cl	-5%	8	-13%	u	5%	19%
CCN1CCN(CC(=O)Nc2cc(S(=O)(=O)N3CCCCC3)ccc2Cl)CC1	1%	-12	-25%	-10%	-7%	-11%
COc1ccc(-c2nn3c(-c4cccc(C)c4)nnc3s2)cc1OC	3%	-4	u	u	-15%	-6%
CNC(=O)CSc1nc2nn(-c3ccccc3)c(=O)c-2c2n1CCCCC2	x	42	33%	-11%	-2%[9.24 µM]	4%
Cc1cc(Cl)cc(C)c1OCCOCCNCc1ccccc1	-3%	u	23µM*	u	u	-28%
CC(C)(C)c1ccc(-c2n[nH]c(=S)n2Cc2ccccc2)cc1	2%	-16	u	12µM*	u	u
CCOC(=O)c1cnc(-c2ccccc2)nc1Oc1ccc(Cl)cc1	1%	23	-8%	u	-3%	0%
Cc1cccc(C(=O)Nc2nc3c(s2)CCCC3)c1	x	x	u	18µM*	x	x
Cc1c(C(=O)N(Cc2cccc(Cl)c2)Cc2ccco2)oc2ccccc12	x	x	u	-24%	x	x
Cc1ccnc(NC(=O)c2ccc([N+](=O)[O-])o2)c1	-11%	x	21µM*	u	u	-24%
C[C@@H]1CN([C@@H](C)CO)C(=O)CCCn2nncc2CO[C@H]1CN(C)Cc1ccc2cccnc2c1	x	-17	0%	-28%	0%	1%
COCCNC(=O)c1ccc(N(C)S(=O)(=O)c2ccc(OC)c(OC)c2)cc1	-10%	-8	2%	-6%	5%	2%
COc1ccc(CNC(=O)c2ccc3c(c2)CCN3S(=O)(=O)c2ccccc2)cc1	x	x	12µM*	18µM*	x	x
O=C(NCCc1ccc(Cl)cc1)C1CCN(S(=O)(=O)N2CCCCC2)CC1	x	12	u	u	-1%	10%
COc1cc(O)c(C(CC(=O)N2CCCC(C)C2)c2ccc(N(C)C)cc2)c(OC)c1 (configuration not stated)	-6%	-23	u	u	3%	6%
CCN(C[C@H]1N[C@@](Cc2ccccc2)(C(=O)OC)[C@H]2C(=O)N(Cc3ccccc3)C(=O)[C@@H]12)C(C)=O	-5%	-86*	8%	-16%	20%	10%
CC(=O)Nc1ccc(S(=O)(=O)N2CCN(C(=O)c3ncoc3-c3ccc(F)cc3)CC2)cc1	-3%	-8	-2%	-25%	1%	0%
COc1ccccc1N1CCN(C(=O)c2cc3cc(F)ccc3[nH]2)CC1	0%	u	u	23µM*	u	-9%
O=C(CSc1nnc(-c2cccc(F)c2)o1)N1CCCC1	0%	-7	5%	-18%	5%	12%
SMILES	uPA generation	IL-1B inflam inh	TDP1 cell CPT	DT40 TDP1 no CPT	HT1080-NT tox	HT1080 IDH1KD tx
CC(C)(C)c1ccc(C(O)c2ncc(-c3ccc(F)cc3)[nH]2)cc1 (configuration not stated)	x	-67*	u	-40%	u	u
CC(C)(C)OC(=O)NCc1ccc(NC(=O)c2nc[nH]c2C(=O)NCCCCNC(=O)c2[nH]cnc2C(=O)Nc2ccc(CNC(=O)OC(C)(C)C)cc2)cc1	13%	59	4.1µM*	2.9µM*	13%	11%
CC(C)CCn1c(=O)c(C(=O)N/N=C/c2cccc(F)c2)c(O)c2ccccc21	-4%	22	1.3µM*	0.65µM*	13%	11%
COc1cccc(OC)c1C(=O)Nc1ccncc1	3%	13	0%	2%	5%	11%
COc1ccc(C(=O)N/N=C/c2cccc3cccnc23)cc1	-9%	133	4.1µM*	4.6µM*	-16%	u
O=C1c2ccccc2C(=O)c2cc(Cn3cc(-c4cccc(C(F)(F)F)c4)nn3)ccc21	x	x	u	-9%	x	x
Nc1nc(SCC(=O)N2CCCC2)[nH]c(=O)c1-c1ccccc1	9%	15	u	26µM*	23%	21%
CCOC(=O)N1CCN(C(=O)c2ccc(S(=O)(=O)Nc3ccc(C)cc3)cc2)CC1	-12%	37	9.2µM*	10µM*	0%	-14%
COc1ccc(C(=O)CSc2nnc(-c3cccs3)n2-c2ccccc2)cc1	-5%	-8	-27%	-23%	8%	4%
Nc1[nH]n2c(=O)cc(-c3ccccc3)nc2c1N=Nc1ccccc1	3%	0	3.3µM*	5.2µM*	u	u
COc1ncc2nc(-c3cc(F)cc(F)c3)c(=O)n(-c3ccccc3)c2n1	x	x	-1%	-31%	x	x
CCN=C1NN=C(c2cc(C)n(Cc3ccco3)c2C)CS1	0%	4	16µM*	18µM*	-6%	-10%
CC12CCC(=O)N1C(C(=O)NCc1ccc(Cl)cc1Cl)CS2 (configuration not stated)	-4%	-4	-15%	-29%	1%	2%
COc1ccc(C(=O)CCC(=O)Nc2cccnc2)cc1OC	1%	31	3%	-1%	3%	10%
